Inconclusive results are not listed. Activity calls are given as the source filed them. Unless noted, calls follow the shape of the dose curve; as a rule, active = well fitted curve in the direction sought with a large enough effect in the repeat runs; inconclusive = weak or mixed curves; inactive = no such curve, though single readings can be large; an effect the other way counts as inactive or inconclusive.
What was measured:
[1] = qHTS assay to identify small molecule agonists of the peroxisome proliferator-activated receptor delta (PPARd) signaling pathway - cell viability counter screen (AID 743211); also: % is scaled to controls: 0 for no effect and ±100 for the full control effect; nearly all actives have a fitted effect of over 55% in size
In short: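 Multiplexed format: after the 2 h room-temperature LiveBLAzer B/G FRET step, CellTiter-Glo was added to the same wells. Luminescence after 30 min gave cell viability; compound exposure was 17 h at 37C.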

[2] = qHTS assay to identify small molecule antagonists of the peroxisome proliferator-activated receptor delta (PPARd) signaling pathway - cell viability counter screen (AID 743213); also: % is scaled to controls: 0 for no effect and ±100 for the full control effect; nearly all actives have a fitted effect of over 50% in size
In short: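 In this counter screen, HEK293H cells carrying a UAS-beta-lactamase reporter are co-treated with test compounds and 300 nM L165041 (final) for 17 h at 37 C; cell viability is quantified by CellTiter-Glo luminescence.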

[3] = qHTS assay to identify small molecule agonists of the farnesoid-X-receptor (FXR) signaling pathway - cell viability counter screen (AID 743218); also: % is scaled to controls: 0 for no effect and ±100 for the full control effect; nearly all actives have a fitted effect of over 45% in size
In short: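 Quantitative HTS counter screen measuring ATP-based viability via CellTiter-Glo luminescence in HEK 293T cells carrying a UAS-driven beta-lactamase reporter, after 16 h compound exposure at 37 C.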

[4] = qHTS assay to identify small molecule antagonists of the farnesoid-X-receptor (FXR) signaling pathway - cell viability counter screen (AID 743221; active = well fitted cell-killing curve with a large enough effect in the repeat runs, not every such curve was filed as active; also: % is scaled to controls: 0 for no effect and ±100 for the full control effect; nearly all actives have a fitted effect of over 50% in size)
In short: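 CellTiter-Glo, 30 min RT, luminescence; same wells as the LiveBLAzer FRET read. Cells: FXR-UAS-bla HEK 293T. Treatment: compound with chenodeoxycholic acid 50 uM final, 16 h at 37 C.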

[5] = biological target: Vitamin D3 receptor (Homo sapiens) (UniProt P11473); assay: qHTS assay to identify small molecule agonists of the vitamin D receptor (VDR) signaling pathway (AID 743222; calls by dose curve; also: % is scaled to controls: 0 for no effect and ±100 for the full control effect)
Chain of Vitamin D3 receptor (Homo sapiens) (P11473 whole entry, looked up): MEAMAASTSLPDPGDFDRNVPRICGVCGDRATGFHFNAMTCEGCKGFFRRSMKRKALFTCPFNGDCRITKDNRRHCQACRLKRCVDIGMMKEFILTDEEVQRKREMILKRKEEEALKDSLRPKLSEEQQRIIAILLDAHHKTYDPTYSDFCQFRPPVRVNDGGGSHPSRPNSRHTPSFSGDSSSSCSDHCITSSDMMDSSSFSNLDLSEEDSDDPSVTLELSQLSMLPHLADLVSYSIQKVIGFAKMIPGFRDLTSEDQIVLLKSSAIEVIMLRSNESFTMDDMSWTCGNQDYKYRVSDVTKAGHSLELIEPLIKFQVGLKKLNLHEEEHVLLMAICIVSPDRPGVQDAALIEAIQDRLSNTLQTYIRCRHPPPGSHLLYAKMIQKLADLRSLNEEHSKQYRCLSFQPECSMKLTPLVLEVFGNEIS
In short: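 Tox21 cell reporter format: VDR-bla line, 16 h compound exposure in 5% CO2 at 37C, then fluorescence intensity after 2 h with LiveBLAzer B/G FRET substrate.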

[6] = biological target: Vitamin D3 receptor (Homo sapiens) (UniProt P11473); assay: qHTS assay to identify small molecule antagonists of the vitamin D receptor (VDR) signaling pathway (AID 743223; active = well fitted inhibition curve with a large enough effect in the signal ratio in the repeat runs, not every such curve was filed as active; the % refers to the signal ratio; also: % is scaled to controls: 0 for no effect and ±100 for the full control effect)
In short: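 After VDR-bla cells are plated and left 4 h at 37C, DMSO-dissolved compounds and 3 nM (final) calcitriol agonist are added. Incubation continues 16 h at 37C; FRET beta-lactamase substrate then develops 2 h at room temperature.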

[7] = qHTS assay to identify small molecule agonists of the vitamin D receptor (VDR) signaling pathway - cell viability counter screen (AID 743224); also: series mostly up to about 63 µM; % is scaled to controls: 0 for no effect and ±100 for the full control effect; nearly all actives have a fitted effect of over 50% in size
In short: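 CellTiter-Glo viability readout on VDR-bla cells, measured after 16 h of compound treatment at 37C in the same wells.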

[8] = qHTS assay to identify small molecule antagonists of the vitamin D receptor (VDR) signaling pathway - cell viability counter screen (AID 743225); also: % is scaled to controls: 0 for no effect and ±100 for the full control effect; nearly all actives have a fitted effect of over 50% in size
In short: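 Cytotoxicity toward the VDR-bla HEK 293T line was scored by ATP-based CellTiter-Glo luminescence, read in the wells already used for the beta-lactamase readout after 16 h compound treatment under 3 nM 1-alpha,25-dihydroxyvitamin D3 stimulation.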

[9] = qHTS assay to identify small molecule agonists of the NFkB signaling pathway (AID 1159509; active = well fitted curve in the direction sought with a large enough effect in the signal ratio in the repeat runs, not every such curve was filed as active; the % refers to the signal ratio; also: series mostly up to about 61 µM; % is scaled to controls: 0 for no effect and ±100 for the full control effect)
In short: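 Beta-lactamase reporter assay run in quantitative high-throughput format on an NF-kB-responsive ME-180 line, with 5 hr compound treatment and a FRET-based blue/green fluorescence readout.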

[10] = qHTS assay to identify small molecule agonists of the NFkB signaling pathway - cell viability counter screen (AID 1159515; calls by dose curve; also: series mostly up to about 61 µM; % is scaled to controls: 0 for no effect and ±100 for the full control effect; nearly all actives have a fitted effect of over 55% in size)
In short: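 Tox21 library compounds were tested for cytotoxicity against NFkB-bla ME-180 cells during a 5 hr exposure at 37 C. CellTiter-Glo luminescence served as the viability read-out.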

[11] = qHTS assay to identify small molecule agonists of the endoplasmic reticulum stress response signaling pathway (AID 1159516; active = well fitted activation curve with a large enough effect in the signal ratio in the repeat runs, not every such curve was filed as active; the % refers to the signal ratio; also: % is scaled to controls: 0 for no effect and ±100 for the full control effect)
In short: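 Fluorescence at 460 and 530 nm (405 nm excitation) reports beta-lactamase from an ER stress response element in HeLa cells treated 5 hr at 37 C.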

[12] = qHTS assay to identify small molecule agonists of the endoplasmic reticulum stress response signaling pathway - cell viability counter screen (AID 1159517; calls by dose curve)
In short: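 Steps: seed 1,500 ESRE-bla HeLa cells per well; incubate overnight at 37 C, 5% CO2; add compounds in DMSO for 5 hr; run FRET substrate 2 hr RT; add CellTiter-Glo, wait 30 min, read luminescence.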

[13] = qHTS assay to identify small molecule antagonists of the retinoid-related orphan receptor gamma (ROR-gamma) signaling pathway - cell viability counter screen (AID 1159520)
In short: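 Tet-on ROR gamma CHO cells were given compounds for 2 hr, then doxycycline hyclate at 1 uM final, and incubated 16 hr at 37 C. Viability was measured as ATP content by CellTiter-Glo luminescence.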

[14] = biological target: Nuclear receptor ROR-gamma (Homo sapiens) (UniProt P51449); assay: qHTS assay to identify small molecule antagonists of the retinoid-related orphan receptor gamma (ROR-gamma) signaling pathway (AID 1159521)
In short: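 Readout: ONE-Glo luciferase luminescence, 30 min at room temperature. System: Tet-on RORγ CHO, RORE-LUC. Sequence: compound 2 h, doxycycline 1 uM final, 16 h at 37 C.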

[15] = qHTS assay to identify small molecule agonists of the AP-1 signaling pathway - cell viability counter screen (AID 1159525; calls by dose curve; also: nearly all actives have a fitted effect of over 55% in size)
In short: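 Same-well cytotoxicity counter screen of the Tox21 10K library in ME-180 cells. The readout is ATP-dependent luminescence after 5 h compound treatment. Data are normalised to DMSO and tetra n-octyl ammonium bromide controls.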

[16] = qHTS assay to identify small molecule agonists of the AP-1 signaling pathway (AID 1159526; calls by dose curve; also: % is scaled to controls: 0 for no effect and ±100 for the full control effect)
[17] = biological target: Bile acid receptor (Homo sapiens) (UniProt Q96RI1); assay: qHTS assay to identify small molecule antagonists of the farnesoid-X-receptor (FXR) signaling pathway (AID 743217; active = well fitted inhibition curve with a large enough effect in the signal ratio in the repeat runs, not every such curve was filed as active; the % refers to the signal ratio; also: % is scaled to controls: 0 for no effect and ±100 for the full control effect)
Chain of Bile acid receptor (Homo sapiens) (Q96RI1 whole entry, looked up): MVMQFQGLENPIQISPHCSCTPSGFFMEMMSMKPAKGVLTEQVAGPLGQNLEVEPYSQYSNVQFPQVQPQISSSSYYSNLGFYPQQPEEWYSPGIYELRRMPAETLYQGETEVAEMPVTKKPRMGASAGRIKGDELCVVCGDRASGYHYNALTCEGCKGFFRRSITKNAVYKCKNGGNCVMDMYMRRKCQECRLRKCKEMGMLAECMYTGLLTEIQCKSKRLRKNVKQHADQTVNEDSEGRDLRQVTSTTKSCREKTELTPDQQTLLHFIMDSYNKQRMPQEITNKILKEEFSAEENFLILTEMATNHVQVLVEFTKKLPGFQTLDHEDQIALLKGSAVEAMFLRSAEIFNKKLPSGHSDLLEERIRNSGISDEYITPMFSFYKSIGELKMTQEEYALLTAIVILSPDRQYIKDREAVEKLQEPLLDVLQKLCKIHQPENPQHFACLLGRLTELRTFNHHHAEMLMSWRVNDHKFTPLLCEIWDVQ
In short: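 Test compounds are pin-transferred onto FXR-bla HEK 293T cells, then chenodeoxycholic acid is added at 50 uM final. After 16 h at 37 °C, LiveBLAzer B/G substrate is applied for 2 h at room temperature and fluorescence read.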

[18] = biological target: Bile acid receptor (Homo sapiens) (UniProt Q96RI1); assay: qHTS assay to identify small molecule agonists of the farnesoid-X-receptor (FXR) signaling pathway (AID 743220; active = well fitted activation curve with a large enough effect in the signal ratio in the repeat runs, not every such curve was filed as active; the % refers to the signal ratio; also: % is scaled to controls: 0 for no effect and ±100 for the full control effect)
In short: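 FXR-UAS-bla HEK 293T cells carrying a UAS-driven beta-lactamase reporter were plated for 5 h at 37C/5% CO2, then exposed to DMSO-dissolved Tox21 10K compounds for 16 h at 37C. A LiveBLAzer B/G FRET substrate was loaded for 2 h at room temperature before fluorescence reading.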

[19] = biological target: Peroxisome proliferator-activated receptor delta (Homo sapiens) (UniProt Q03181); assay: qHTS assay to identify small molecule agonists of the peroxisome proliferator-activated receptor delta (PPARd) signaling pathway (AID 743212; calls by dose curve; also: % is scaled to controls: 0 for no effect and ±100 for the full control effect)
Chain of Peroxisome proliferator-activated receptor delta (Homo sapiens) (Q03181 whole entry, looked up): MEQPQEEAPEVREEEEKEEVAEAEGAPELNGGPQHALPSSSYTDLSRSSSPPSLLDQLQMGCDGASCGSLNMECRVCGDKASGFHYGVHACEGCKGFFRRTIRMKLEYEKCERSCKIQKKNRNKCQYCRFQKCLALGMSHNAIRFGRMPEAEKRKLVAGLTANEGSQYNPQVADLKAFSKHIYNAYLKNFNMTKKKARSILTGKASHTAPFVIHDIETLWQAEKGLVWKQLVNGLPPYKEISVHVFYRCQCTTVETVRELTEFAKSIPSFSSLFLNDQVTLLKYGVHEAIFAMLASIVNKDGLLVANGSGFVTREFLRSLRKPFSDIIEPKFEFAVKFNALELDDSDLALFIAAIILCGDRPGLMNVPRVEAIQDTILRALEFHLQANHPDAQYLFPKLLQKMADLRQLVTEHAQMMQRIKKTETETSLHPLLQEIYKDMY
In short: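 Read-out: beta-lactamase FRET fluorescence after 2 h room-temperature incubation with LiveBLAzer B/G substrate. Cells were HEK293H carrying a UAS-bla reporter for PPARd, treated at 37 C with DMSO-dissolved compounds.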

[20] = biological target: Peroxisome proliferator-activated receptor delta (Homo sapiens) (UniProt Q03181); assay: qHTS assay to identify small molecule antagonists of the peroxisome proliferator-activated receptor delta (PPARd) signaling pathway (AID 743215; active = well fitted inhibition curve with a large enough effect in the signal ratio in the repeat runs, not every such curve was filed as active; the % refers to the signal ratio)
In short: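 Here, a reporter line (HEK293H, beta-lactamase under a UAS) measures PPARd signaling. Compounds are tested against agonist L165041 at 300 nM final concentration over 17 h at 37 C, with fluorescence read after substrate.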

O=S(=O)(O)c1cc(O)c2ccc(Nc3ccccc3)cc2c1
inactive: outcome [1] | outcome [2] | Potency [3] | outcome [4] | outcome [5] | outcome [6] | Potency [7] | outcome [8] | outcome [9] | outcome [10] | outcome [11] | Potency [12] | outcome [13] | outcome [14] | outcome [15] | outcome [16]

O=C(NCC(O)CO)c1c(I)c(C(=O)NCC(O)CO)c(I)c(N(CCO)C(=O)CO)c1I (configuration not stated)
inactive: outcome [1] | outcome [2] | Potency [17] | Potency [18] | outcome [4] | outcome [5] | Potency [7] | outcome [8] | outcome [9] | outcome [10] | outcome [11] | Potency [12] | outcome [13] | outcome [14] | outcome [15] | outcome [16]

Cc1cc(C(C)(C)C)c(O)c(C)c1CC1=NCCN1
inactive: outcome [19] | outcome [2] | outcome [4] | Potency [7] | outcome [8] | outcome [9] | outcome [10] | outcome [11] | Potency [12] | outcome [13] | outcome [14] | outcome [15] | outcome [16]

Brc1ccc(-c2ccccc2)cc1
inactive: outcome [1] | outcome [2] | Potency [3] | outcome [4] | outcome [5] | outcome [6] | outcome [9] | outcome [10] | outcome [11] | Potency [12] | outcome [13] | outcome [14] | outcome [15] | outcome [16]

NS(=O)(=O)c1cc2c(cc1Cl)CN(C1CCCCC1)C2=O
inactive: outcome [1] | outcome [2] | Potency [17] | Potency [3] | Potency [18] | outcome [4] | outcome [6] | Potency [7] | outcome [8] | outcome [9] | outcome [10] | outcome [11] | Potency [12] | outcome [13] | outcome [14] | outcome [15] | outcome [16]

O=C(O)Cc1ccc(Cl)cc1Cl
inactive: outcome [19] | outcome [2] | outcome [20] | Potency [3] | outcome [4] | outcome [5] | outcome [6] | Potency [7] | outcome [9] | outcome [10] | outcome [11] | Potency [12] | outcome [13] | outcome [14] | outcome [15] | outcome [16]

O=C1c2cccc3c2[C@H](CCC3)CN1[C@@H]1CN2CCC1CC2
inactive: outcome [19] | outcome [2] | outcome [20] | Potency [3] | outcome [4] | outcome [5] | outcome [6] | Potency [7] | outcome [9] | outcome [10] | outcome [11] | Potency [12] | outcome [13] | outcome [14] | outcome [15] | outcome [16]

COC(=O)CCc1ccc(OCC(O)CNC(C)C)cc1 (configuration not stated)
inactive: outcome [1] | outcome [2] | Potency [3] | outcome [4] | outcome [5] | outcome [6] | Potency [7] | outcome [8] | outcome [9] | outcome [10] | outcome [11] | Potency [12] | outcome [13] | outcome [14] | outcome [15] | outcome [16]

OCCC(F)(F)C(F)(F)C(F)(F)C(F)(F)C(F)(F)C(F)(F)C(F)(F)C(F)(F)F
inactive: outcome [1] | outcome [19] | outcome [2] | Potency [3] | outcome [4] | outcome [5] | outcome [6] | Potency [7] | outcome [8] | outcome [9] | outcome [10] | outcome [11] | Potency [12] | outcome [13] | outcome [14] | outcome [15] | outcome [16]

CCOCCOC(=O)/C=C/c1ccc(OC)cc1
inactive: outcome [1] | outcome [2] | Potency [17] | Potency [3] | Potency [18] | outcome [4] | outcome [5] | outcome [6] | outcome [9] | outcome [10] | outcome [11] | Potency [12] | outcome [13] | outcome [14] | outcome [15] | outcome [16]

O=C1CCCC(=O)O1
inactive: outcome [1] | outcome [19] | Potency [3] | outcome [4] | outcome [5] | outcome [6] | Potency [7] | outcome [8] | outcome [9] | outcome [10] | outcome [11] | Potency [12] | outcome [13] | outcome [14] | outcome [15] | outcome [16]

N[C@@H](COP(=O)(O)O)C(=O)O
inactive: outcome [19] | outcome [2] | outcome [20] | Potency [17] | Potency [3] | Potency [18] | outcome [4] | outcome [5] | Potency [7] | outcome [8] | outcome [9] | outcome [10] | outcome [11] | Potency [12] | activity, negative = cytotoxicity [13] -0.691% [at 19 µM] | activity change, negative = inhibition [14] -15% [at 19 µM] | viability change, negative = cytotoxic [15] 11.4% [at 15.8 µM] | activation [16] -0.856% [at 15.8 µM]

CCN(C)C(=O)Oc1cccc([C@H](C)N(C)C)c1
inactive: outcome [19] | outcome [2] | outcome [20] | Potency [17] | Potency [18] | outcome [4] | Potency [7] | outcome [9] | outcome [10] | outcome [11] | Potency [12] | outcome [13] | outcome [14] | outcome [15] | outcome [16]

CC(C)C(=O)OCCc1ccccc1
inactive: outcome [19] | outcome [2] | outcome [20] | Potency [17] | Potency [3] | Potency [18] | outcome [4] | outcome [5] | outcome [6] | Potency [7] | outcome [8] | outcome [9] | outcome [10] | outcome [11] | Potency [12] | outcome [13] | outcome [14] | outcome [15] | outcome [16]

CCN(CC)CC(=O)Nc1c(C)cccc1C
inactive: outcome [1] | outcome [2] | Potency [17] | Potency [18] | outcome [4] | Potency [7] | outcome [8] | outcome [9] | outcome [10] | outcome [11] | Potency [12] | outcome [13] | outcome [14] | outcome [15] | outcome [16]

O=C(O)c1cc(Cl)cc([N+](=O)[O-])c1Cl
inactive: outcome [2] | Potency [17] | Potency [3] | Potency [18] | outcome [4] | outcome [5] | outcome [6] | outcome [9] | outcome [10] | outcome [11] | Potency [12] | outcome [13] | outcome [14] | outcome [15] | outcome [16]

C=Cc1ccccn1
inactive: outcome [19] | outcome [2] | outcome [20] | Potency [3] | outcome [4] | outcome [5] | outcome [6] | Potency [7] | outcome [8] | outcome [9] | outcome [10] | outcome [11] | Potency [12] | outcome [13] | outcome [14] | outcome [15] | outcome [16]

Source: PubChem BioAssay (Tox21)
